Shown are actives, neighbours in structure and some others; about 3.5% of the full set was active somewhere.
BoNT F protease – inhibitors of Botulinum neurotoxin F light chain protease; Multiplex microsphere protease cleavage assay, flow cytometry; inhibition, % at 10 µM; 360,000 tested, 0.22% active; AID 588497; in the data active = inhibition above about 35%, passing the limit was not always enough; inconclusive = no clear call, values can overlap the other calls
Bead autofluor – counter-screen for toxin protease inhibitors: compound fluorescence. compound autofluorescence counterscreen, microsphere flow cytometry; stronger effect = higher value. fluorescence intensity (no concentration beside the values). 360,000 tested, 3.1% active; in the data active = fluorescence intensity above about 16000; inconclusive = no clear call, values can overlap the other calls
BoNT A protease – inhibitors of Botulinum neurotoxin A light chain protease; multiplex microsphere protease substrate cleavage, flow cytometry; inhibition, % at 10 µM; 360,000 tested, 0.17% active; AID 588499
Anthrax LF inh2 – blocks Bacillus anthracis lethal factor protease; P15917; multiplex microsphere protease cleavage assay, LF; inhibition, % at 10 µM; 360,000 tested, 0.12% active
Target sequence (P15917 whole entry, looked up): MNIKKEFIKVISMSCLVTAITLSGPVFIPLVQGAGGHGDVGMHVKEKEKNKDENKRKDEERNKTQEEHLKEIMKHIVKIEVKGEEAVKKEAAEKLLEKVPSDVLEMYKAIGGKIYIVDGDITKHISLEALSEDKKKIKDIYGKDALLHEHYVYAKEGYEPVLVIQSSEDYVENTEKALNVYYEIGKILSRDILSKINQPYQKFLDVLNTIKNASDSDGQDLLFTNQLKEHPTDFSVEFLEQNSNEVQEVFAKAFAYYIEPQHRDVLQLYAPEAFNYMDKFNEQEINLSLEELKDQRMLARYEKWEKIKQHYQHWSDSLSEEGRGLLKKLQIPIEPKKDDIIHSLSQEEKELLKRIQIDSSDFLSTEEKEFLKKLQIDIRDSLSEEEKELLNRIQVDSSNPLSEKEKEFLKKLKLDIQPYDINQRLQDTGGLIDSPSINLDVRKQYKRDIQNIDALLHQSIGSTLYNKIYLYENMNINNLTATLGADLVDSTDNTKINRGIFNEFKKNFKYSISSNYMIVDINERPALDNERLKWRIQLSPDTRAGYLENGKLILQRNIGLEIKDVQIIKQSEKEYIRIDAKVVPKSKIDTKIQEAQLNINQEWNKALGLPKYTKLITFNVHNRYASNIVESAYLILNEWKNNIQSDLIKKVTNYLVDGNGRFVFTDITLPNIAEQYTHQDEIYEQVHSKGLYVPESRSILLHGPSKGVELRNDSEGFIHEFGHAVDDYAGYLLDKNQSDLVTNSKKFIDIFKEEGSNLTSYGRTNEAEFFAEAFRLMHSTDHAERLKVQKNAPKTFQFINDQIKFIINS
BJeLR viability – kills HRASV12-expressing BJeLR cells; BJeLR (HRASV12) viability, CellTiter-Glo ATP luminescence, 48 h; inhibition, % (no concentration beside the values); 300,000 tested, 0.17% active; in the data active = inhibition above about 50%; inconclusive = no clear call, values can overlap the other calls
Of the large screens only hits and unclear results are named; the others gave an inactive call. Rule as the data show it, unless noted: active = inhibition above about 30%; inconclusive = no clear call, values can overlap the other calls; inactive = below that.

O=C(NC1CCCCC1)N1CCC(c2nc3ccc(Cl)cc3[nH]2)CC1	Bead autofluor 16224
C=C(C)COc1ccc2oc(C)c(C(=O)OCCOC)c2c1	Bead autofluor 24480, BoNT A protease inconclusive
CCCCn1c(SCC(=O)NCc2ccco2)nc2ccc(N3CCOCC3)cc2c1=O	Bead autofluor 22158
CCCOc1ccc(C(CC(=O)O)NC(=O)C23CC4CC(CC(C4)C2)C3)cc1 (configuration not stated)	Bead autofluor 23418
COc1ccc(Cl)cc1CC1(C)C(=O)Nc2c(Cl)cccc21 (configuration not stated)	none (no result: BJeLR viability)
O=C(Cc1cccs1)N1CCN(C(=O)C2CCCO2)CC1 (configuration not stated)	none
Cc1ccc(NC(=O)c2ccc3c(c2)C(=O)N(CC2CCCO2)C3=O)cc1C (configuration not stated)	none
CCc1cc(C(=O)N2CCN(c3ncccn3)CC2)sc1C	Bead autofluor inconclusive
O=C(NCCc1ccc(O)c(Br)c1)c1ccc(Br)o1	none (no result: BJeLR viability)
OCCCNc1ncnc2c1ncn2[C@H]1CN(Cc2ccc3c(c2)OCO3)C[C@@H](CO)O1	none (no result: BJeLR viability)
Cn1cc(Br)c(C(=O)NC2C3CC4CC(C3)CC2C4)n1 (configuration not stated)	Bead autofluor 20443, BoNT A protease inconclusive
COc1ccc(CCNC(=O)CN2C(=O)NC(c3ccccc3)(c3ccccc3)C2=O)cc1	none (no result: BJeLR viability)
Cc1ccc(S(=O)(=O)NCc2nnc(SCC(=O)Nc3cccc(C)c3C)n2C)cc1	Bead autofluor 21005
CC(=O)N1CCN(c2ccc(NC(=O)c3ccc4c(c3)OCCO4)cc2Cl)CC1	none
Cc1cc(C(=O)OCn2nnc3ccccc3c2=O)c(C)n1-c1ccccc1	none
c1ccc(CNc2ccc(CNc3ncn[nH]3)cc2)cc1	Bead autofluor 22732, BoNT A protease inconclusive
CCN1/C(=C/C=C/c2sc3ccccc3[n+]2CC)Sc2ccccc21	BoNT A protease 31.6, BJeLR viability 68.8
CCOC(=O)C1=CCCN(S(=O)(=O)c2ccc(C)cc2)C1	none (no result: BJeLR viability)
C1=C(CCNC2=NCCCCC2)CCCC1	none
CCCc1nc2oc3c(OC)ncnc3c2c2c1COC(C)(C)C2	Bead autofluor 19420
O=C1NC2(CCCC2)N=C1c1ccc(Cl)cc1	Bead autofluor 23960
Cc1ccc(-c2csc3ncnc(SCC(=O)c4ccc5c(c4)OCCO5)c23)cc1	Bead autofluor 19619, BoNT A protease inconclusive
CC(C)c1ccc(C(=O)Nc2ccc(S(=O)(=O)NC3=NCCCCC3)cc2)cc1	none (no result: BJeLR viability)
O=S(=O)(c1cccs1)N1CCC2(CC1)OCCN2S(=O)(=O)c1ccccc1	Bead autofluor inconclusive
Cn1nc(C(C)(C)C)cc1C(=O)N1CCCCC1c1cc(C(=O)Nc2ccccc2)no1 (configuration not stated)	none (no result: BJeLR viability)
CN(C)c1nc(OCCNC(=O)COc2ccc(Cl)cc2Cl)nc(N2CCCCC2)n1	none
c1ccc(-c2nc(NCc3ccco3)c3oc4ccccc4c3n2)cc1	Bead autofluor 22249, BoNT A protease inconclusive
O=C(CSCc1ccc(F)cc1)N1CCOCC1	Bead autofluor 20026
COc1ccc(S(=O)(=O)Nc2cccc(N(C)S(C)(=O)=O)c2)cc1Br	none
CCN(CC)S(=O)(=O)c1ccc(NC2=NS(=O)(=O)c3ccccc32)cc1	none
CCCc1cc(=O)[nH]c(Nc2ccc(N3CCCCC3)cc2)n1	Bead autofluor 20834
Nc1c(-c2cccs2)cnn1-c1nc(-c2ccc(Cl)cc2Cl)cs1	Bead autofluor 23441, BoNT A protease inconclusive
O=C(c1ccccc1F)N(Cc1cccs1)C1CCS(=O)(=O)C1 (configuration not stated)	none
Cc1cccc(C)c1-n1c(C)cc(/C=N/NC(=O)c2ccncc2)c1C	Bead autofluor 22105
CCOC(=O)N1CCN(C(=O)c2ccc3c(=O)n(Cc4ccccc4)c(=S)[nH]c3c2)CC1	none
COc1ccc(N/C=C(\C#N)c2nc3ccccc3n2C)c(OC)c1	Bead autofluor 18044
COc1ccc(OC)c(NC(=S)N2CCN(C(=O)C3CCCO3)CC2)c1 (configuration not stated)	none
CCCCOc1ccc(-c2n[nH]c(=S)n2Cc2ccccc2)cc1	BoNT F protease 34.5
CC(=O)Nc1cc(-c2ccccc2N(C)C)cn2c(-c3cccc(C(F)(F)F)c3)cnc12	none (no result: BJeLR viability)

Screening data: PubChem BioAssay, several laboratories
